L3MBTL1 inh = qHTS Assay for the Inhibitors of L3MBTL1; AID 485360, 2010; Potency, µM (titrated, usually from 57.1 µM), most hits filed as inhibitors; 230,000 compounds, 0.66% hits; AlphaScreen L3MBTL1–H3K9me1 peptide binding; further: nearly all actives have a fitted effect of over 60% in size
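First, the protein-peptide complex forms for 30 min at room temperature (L3MBTL1 50 nM, biotinylated H3K9me1 peptide 75 nM). Next, compounds are pin-transferred and incubated 30 min. Finally, AlphaScreen beads are added and read after 30 min.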
Pol eta inh-1 = qHTS for Inhibitors of Polymerase Eta; recombinant Pol eta, fluorescent DNA replication assay; 390,000 compounds, 1.2% hits; DNA polymerase eta (Homo sapiens), Q9Y253; Potency, µM (top dose mostly 114 µM), actives largely listed as inhibitors
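Pol eta (10 nM) was preincubated with compounds for 15 min at room temperature, after which fluorescent replication substrate (50 nM final) was added to start the reaction. Fluorescence was read kinetically at 0 and 10 min.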
WRN inhibitor = qHTS for Inhibitors of WRN Helicase; Bifunctional 3'-5' exonuclease/ATP-dependent helicase WRN (Homo sapiens), Q14191; WRN helicase unwinding, fluorescent forked duplex, kinetic; Potency, µM (doses to about 114 µM), usual class: inhibitors; 360,000 compounds, 0.46% hits; further: nearly all actives have a fitted effect of over 55% in size
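Screening of the MLSMR collection measured strand separation of a quenched forked DNA duplex (100 nM) by 20 nM WRN with 2 mM ATP, all final. Compounds were preincubated with enzyme 15 min at room temperature.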
Pol kappa inh-1 = qHTS for Inhibitors of Polymerase Kappa; Potency, µM (titrated, usually from 107 µM), actives largely listed as inhibitors; AID 588579, 2011; 400,000 compounds, 0.53% hits; purified Pol kappa, fluorescent DNA synthesis assay, 10 min
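Activity was followed as the change in fluorescence between reads at 0 and 10 min after starting the reaction with 50 nM substrate. Beforehand, 10 nM polymerase had been preincubated with compound for 15 min at room temperature.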
POLI inh = qHTS for Inhibitors of Polymerase Iota; AID 588590, 2011; Potency, µM (series often up to 115 µM), actives largely listed as inhibitors; Pol iota fluorescent replication assay, 10 min; 390,000 compounds, 1% hits; DNA polymerase iota (Homo sapiens), Q9UNA4
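Fluorescent replication assay read twice, at 0 min and 10 min after adding 50 nM (final) substrate. Enzyme (10 nM) and compounds were first incubated 15 min at room temperature; enzyme-free buffer wells were negative controls.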
POLB inh = qHTS Assay for Inhibitors of DNA Polymerase Beta; P06746; Pol beta primer extension/strand displacement, fluorescence kinetic; Potency, µM (titrated, usually from 114 µM), most hits filed as inhibitors; 340,000 compounds, 1.3% hits; AID 485314, 2010
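Kinetic readout of DNA synthesis with strand displacement by Pol beta. Compound and 10 nM enzyme sit 15 min at room temperature; 50 nM substrate starts the reaction, read immediately and at 10 min.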
GALK confirm = Confirmation Assay for Inhibitors of Human Galactokinase (GALK); shares compounds with Pol eta inh-1; purified GALK, Kinase-Glo ATP depletion luminescence; Potency, µM (titrated, usually from 115 µM), most hits filed as inhibitors; 150 compounds, 70% hits
Redox cycling = Confirmatory Assay for Inhibitors of Human Galactokinase (GALK): Phenol-HRP redox assay counterscreen; Phenol red-HRP H2O2 redox cycling, absorbance 600 nm; Potency, µM (titrated, usually from 115 µM), actives largely listed as inhibitors; AID 2035, 2009; 150 compounds, 40% hits; shares compounds with Pol eta inh-1
HEK293 viability = Secondary Assay for Inhibitors of Human Galactokinase (GALK): HEK-293 Cell Viability Assay; shares compounds with Pol eta inh-1; HEK-293 viability, ATP luminescence (CellTiter-Glo), 24/48 h; Potency, µM (highest dose often 46.1 µM), usual class: inhibitors; 170 compounds, 10% hits; AID 2547, 2010
Pol kappa inh-2 = qHTS for Inhibitors of Polymerase Kappa: Confirmatory Assay for Cherry-picked Compounds. Potency, µM, most hits filed as inhibitors. shares compounds with Pol eta inh-1. AID 720501, 2013. purified Pol-kappa, fluorescent strand-displacement substrate. 920 compounds, 76% hits
Pol eta inh-2 = qHTS for Inhibitors of Polymerase Eta: Confirmatory Assay for Cherry-picked Compounds | shares compounds with Pol eta inh-1 | Pol eta primer extension, TAMRA/BHQ fluorescence, 10 min | Potency, µM, actives largely listed as inhibitors | 2,600 compounds, 64% hits
Each line names hits and unclear results; the compound was inactive in the other large screens (follow-up assays come after a bar, where shown). Sampled rows, rich in hits. Any-hit rate of the full collection: about 2.5%. The call rests on the fitted dose curve; in most records, active means well fitted curve in the direction sought with a large enough effect; inconclusive means small, poorly fitted or top-dose-only effect, or another doubt; inactive means no such curve, though single readings can be large; an effect the other way counts as inactive or inconclusive.

Cc1ccc(-n2c(O)c(C=Nc3ccccc3-c3n[nH]c(=S)[nH]c3=O)c3ccccc3c2=O)cc1C	Pol eta inh-1 32µM, WRN inhibitor 79µM, Pol kappa inh-1 inconclusive, POLI inh inconclusive, POLB inh inconclusive | Pol eta inh-2 inconclusive
Cc1cn2c(=O)cc(COc3cc(C)c(Cl)c(C)c3)nc2s1	none (no result: L3MBTL1 inh, WRN inhibitor)
COc1ccccc1OC(=O)Nc1ccc(Cl)cc1	none (no result: L3MBTL1 inh)
O=c1c(O)cc(C2Oc3cc(O)cc(O)c3CC2O)cc2c(C3Oc4cc(O)cc(O)c4CC3O)cc(O)c(O)c12 (stereo not given)	Pol kappa inh-1 0.71µM (no result: L3MBTL1 inh, Pol eta inh-1, WRN inhibitor, POLI inh, POLB inh) | GALK confirm 5.3µM | Redox cycling 5.3µM | HEK293 viability inactive
COc1ccc(-c2cc(=O)c3c(O)cc(OC4OC(COC5OC(C)C(O)C(O)C5O)C(O)C(O)C4O)cc3o2)cc1O (stereo not given)	Pol eta inh-1 22µM, Pol kappa inh-1 inconclusive, POLI inh inconclusive (no result: POLB inh) | Pol kappa inh-2 12 | Pol eta inh-2 30
O=C(O)c1ccc(Cn2cc(/C=C\[N+](=O)[O-])c3ccccc32)o1	Pol eta inh-1 22.4µM, WRN inhibitor inconclusive, Pol kappa inh-1 inconclusive, POLI inh 8.91µM, POLB inh inconclusive | Pol eta inh-2 75.7
CC(=O)Nc1ccc(Nc2nc(-c3cc4ccccc4oc3=O)cs2)cc1	none
CCOc1ccc(/C=N/NC(=O)c2cc(-c3ccco3)nc3ccccc23)cc1	POLI inh inconclusive
O=C1CN(/N=C\c2ccc([N+](=O)[O-])o2)C(=O)N1	none (no result: L3MBTL1 inh, Pol eta inh-1, WRN inhibitor, POLI inh, POLB inh)
CN1C(=O)c2cccc3c(S(=O)(=O)Nc4ccc(O)c(C(=O)O)c4)ccc1c23	WRN inhibitor inconclusive (no result: L3MBTL1 inh)
Cc1nn(CCc2nn[nH]n2)c2nc(-c3ccc(C4CCCCC4)cc3)cc(C(F)(F)F)c12	Pol eta inh-1 45µM, WRN inhibitor inconclusive, POLB inh inconclusive | Pol eta inh-2 inconclusive
C=CCOCCN1C(=O)C2C3C=CC(C2C1=O)C1C2C(=O)N(CCOCC=C)C(=O)C2C31 (stereo not given)	Pol eta inh-1 20µM, WRN inhibitor inconclusive, Pol kappa inh-1 inconclusive, POLI inh 28.2µM, POLB inh inconclusive (no result: L3MBTL1 inh) | Pol eta inh-2 67.5
COc1ccc(Cl)cc1NC(=O)c1c(NCc2ccc(C)o2)sc2c1CCCC2	Pol eta inh-1 50.1µM, POLI inh inconclusive (no result: L3MBTL1 inh, WRN inhibitor) | Pol eta inh-2 inconclusive
O=C1NC(=S)SC1=C1CCCC1	Pol eta inh-1 20µM, WRN inhibitor 45µM, Pol kappa inh-1 14µM, POLI inh inconclusive, POLB inh 22µM (no result: L3MBTL1 inh) | Pol eta inh-2 inconclusive
Nc1ccc(C(CC(=O)O)n2cccc2)cc1 (stereo not given)	Pol eta inh-1 25µM, Pol kappa inh-1 45µM, POLI inh 40µM, POLB inh inconclusive (no result: L3MBTL1 inh) | Pol eta inh-2 34
O[C@@H]1Cc2ccccc2O[C@H]1c1ccccc1	none (no result: L3MBTL1 inh, POLB inh)
N#Cc1c(NC(=O)c2ccc(Br)o2)n(-c2ccccc2)c2nc3ccccc3nc12	Pol eta inh-1 35.5µM, POLI inh 10µM | GALK confirm 26.6µM | Redox cycling 5.3µM | HEK293 viability inactive
Cc1cc(C)cc(OCCSc2nc(-c3ccc(C(C)(C)C)cc3)nc3cc(=O)[nH]n23)c1	Pol eta inh-1 inconclusive, POLB inh 22.4µM (no result: L3MBTL1 inh, WRN inhibitor) | Pol eta inh-2 84.9
O=[N+]([O-])c1ccc(Cl)c2c1C1C=CCC1C(c1ccccn1)N2 (stereo not given)	L3MBTL1 inh inconclusive, Pol eta inh-1 50µM, WRN inhibitor inconclusive, Pol kappa inh-1 inconclusive, POLI inh inconclusive, POLB inh 35µM | Pol eta inh-2 inconclusive
O=C(N/N=C/c1ccncc1)c1cccc(NC(=O)c2ccc(Cl)cc2)c1	POLI inh inconclusive, POLB inh 45µM | Pol kappa inh-2 inconclusive
O=C1/C(=C\c2ccc(Br)cc2)SC(=S)N1NS(=O)(=O)c1ccccc1	Pol eta inh-1 50µM, WRN inhibitor inconclusive (no result: L3MBTL1 inh) | Pol eta inh-2 inconclusive
COc1ccccc1-c1noc(-c2ccncc2)n1	none
C/C(N)=C(/C#N)C(=O)CSc1ncnc2ccccc12	Pol eta inh-1 inconclusive, POLB inh inconclusive

High-throughput results deposited in PubChem BioAssay by National Center for Advancing Translational Sciences (NCATS).
